# Experimental data published in PubChem BioAssay (EPA / NIEHS).
# “And” between values parts separate entries of the source, which are not always exact repeats. Equal values may be shown once. The source made the active and inactive calls. Rule for the calls: active = hit-call score of the fitted dose curve at least 0.9, where 1 is the maximum; inactive = score below 0.9.
# Test: CCTE_Shafer_MEA_acute_burst_percentage_std: CCTE's Neural Acute Assay for Standard Deviation of Burst Percentage, Shafer Lab (AID 2284018);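 note: fitted in the negative direction so actives lower burst percentage SD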
# Protocol: CCTE_Shafer_MEA_acute assay is conducted using Axion Biosystems 48 well microelectrode array (MEA) plates and Maestro recording system. Each well of the MEA plate contains a grid of 16 microelectrodes embedded in the culture surface. Electrically active cells, such as neurons, can be cultured over the electrodes, and electrical activity in these cells can be recorded extracellularly. The spontaneous firing of neurons is captured from each electrode on a microsecond timescale providing both temporally and spatially precise data. […] The CCTE_Shafer_MEA_acute assay uses primary cultures of rat cortical neurons. As these cultures mature over time, neural networks develop functional activity and form cohesive networks in which electrical activity can be highly coordinated. Baseline 40-minute recordings are made on days post-plating 13 or 15, followed by a secondary 40-minute recording after chemical exposure.CCTE_Shafer_MEA_acute_burst_percentage_std is a component of the CCTE_Shafer_MEA_acute assay. It measures the percentage of spikes (action potential firing) in a single-electrode burst (temporally-clustered groups of spikes) as the number of spikes in bursts divided by the total number of spikes during a recording in a microelectrode array (MEA) using Axion Biosystems Maestro 768 channel amplifier with the AxIS adaptive spike detector. The standard deviation of the burst percentages across electrodes is calculated to report a well-level value. The recordings before and after chemical treatment are used to calculate a percent change in the standard deviation of the burst percentage in each well.Data from the assay component CCTE_Shafer_MEA_acute_burst_percentage_std was analyzed into 1 assay endpoint. This assay endpoint, CCTE_Shafer_MEA_acute_burst_percentage_std, was analyzed in the negative analysis fitting direction relative to DMSO as the negative control and baseline of activity. Using a type of functional reporter, gain or loss-of-signal activity can be used to understand electrical activity.
# Spontaneous activity in the cortical cultures was recorded using an Axion Biosystems Maestro 768 channel amplifier and Axion Integrated Studios (AxIS) v1.8 (or later) software. The amplifier recorded from all channels simultaneously (gain = 1200 x; sampling rate = 12.5 kHz/channel): raw signals were filtered with a Butterworth band-pass filter (300-5000 Hz), which filters out slower local field potentials leaving only fast potentials, i.e., "spikes", arising from extracellular currents associated with action potentials (Pine 2006; Wheeler and Nam 2011). On-line spike detection of filtered signals was conducted with the AxIS adaptive spike detector, using a threshold of 8x the root mean squared (rms) noise on each channel. Any electrodes with rms noise levels greater than 5 uV were grounded (e.g., no data were recorded). Once grounded, an electrode was grounded for the duration of the experiment. All recordings were conducted at 37 C. Wells were deemed usable if on the day of the exposure >/= 10 electrodes were active (defined as >/= 5 spikes/min). On DIV 13 or 15, a minimum of three wells from one cortical culture preparation were treated with each compound (0.03-40 uM). Prior to recording baseline activity, each mwMEA plate was placed in the Maestro at 37 C and allowed to sit for 20 min while firing rates stabilized. Baseline activity (40 min) was recorded before the addition of each compound. An additional 40 min of spontaneous activity was recorded in the presence of each compound. Changes in network parameters relative to baseline were assessed following compound treatment.
SMILES,outcome,AC50
C=CCC1=C(C)C(OC(=O)C2C(C=C(C)C)C2(C)C)CC1=O (stereo not drawn),inactive,
N#Cc1nn(-c2c(Cl)cc(C(F)(F)F)cc2Cl)c(N)c1S(=O)C(F)(F)F (stereo not drawn),,36.5 µM (active) and 3.5 µM (active)
CO/C=C(/C(=O)OC)c1ccccc1Oc1cc(Oc2ccccc2C#N)ncn1,inactive,
CC(C)(C)c1ccc(CSc2cnn(C(C)(C)C)c(=O)c2Cl)cc1,inactive,
O=C(O)c1nc(Cl)ccc1Cl,inactive,
CC(C)Oc1cc(-n2nc(C(C)(C)C)oc2=O)c(Cl)cc1Cl,inactive,
Fc1ccc(Oc2ccnc3cc(Cl)cc(Cl)c23)cc1,inactive,
CC(Oc1ccc(Cl)cc1Cl)C(=O)O (stereo not drawn),inactive,
COC(=O)N(OC)c1ccccc1COc1ccn(-c2ccc(Cl)cc2)n1,,76.5 nM (active)
Cc1ccc(-c2c(Cl)nc(C#N)n2S(=O)(=O)N(C)C)cc1,inactive,
COP(N)(=O)SC (stereo not drawn),inactive,
CON(C)C(=O)Nc1ccc(Cl)c(Cl)c1,,649 nM (active)
N#CC(CCc1ccc(Cl)cc1)(Cn1cncn1)c1ccccc1 (stereo not drawn),inactive,
C=CCC1=C(C)[C@@H](OC(=O)[C@@H]2[C@@H](C=C(C)C)C2(C)C)CC1=O,inactive,
C#CCOS(=O)OC1CCCCC1Oc1ccc(C(C)(C)C)cc1 (stereo not drawn),,34600 nM (active)
CCCCNC(=O)OCC#CI,inactive,
CNC(=O)ON=CC(C)(C)SC,inactive,
Cc1c(F)c(F)c(COC(=O)C2C(/C=C(\Cl)C(F)(F)F)C2(C)C)c(F)c1F (stereo not drawn),inactive,
CCCN(CCC)c1c([N+](=O)[O-])cc(S(N)(=O)=O)cc1[N+](=O)[O-],inactive,
CS/C(C)=N/OC(=O)N(C)SN(C)C(=O)O/N=C(\C)SC,inactive,
COP(=S)(OC)Oc1nc(Cl)c(Cl)cc1Cl,inactive,
OC(c1ccc(Cl)cc1)(c1cncnc1)c1ccccc1Cl (stereo not drawn),inactive,
COC(=O)C(C)Oc1ccc(Oc2ccc(Cl)cc2Cl)cc1 (stereo not drawn),inactive,
CCCC1COC(Cn2cncn2)(c2ccc(Cl)cc2Cl)O1 (stereo not drawn),inactive,
CCNc1nc(Cl)nc(NC(C)C)n1,inactive,
CCOP(=S)(OCC)SCn1c(=O)oc2cc(Cl)ccc21,inactive,
CC1COC(Cn2cncn2)(c2ccc(Oc3ccc(Cl)cc3)cc2Cl)O1 (stereo not drawn),,36600 nM (active)
COc1ccc(C(c2ccc(OC)cc2)C(Cl)(Cl)Cl)cc1,inactive,
